Only some compounds are listed: those with a hit (about 2% of all), similar ones and a draw of the others.
EP2 modulator: EP2 receptor modulators, cAMP readout, primary screen, cell-based, HTRF cAMP, PGE2 stimulation; Prostaglandin E2 receptor EP2 subtype (Homo sapiens), P43116; induction, % at 25 µM; EP2-expressing cells, cAMP HTRF FRET, PGE2 co-stimulation; 0.83% of 260,000 active;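 active = compounds whose cAMP rise, as percent of the full-agonist control response, exceeds 60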;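 note: rat C6 glioma line stably carrying human EP2 under a CMV promoter; the protocol text gives 20 µM as final concentration; 100% = response of wells given 1 µM PGE2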
Target sequence (P43116 whole entry, looked up): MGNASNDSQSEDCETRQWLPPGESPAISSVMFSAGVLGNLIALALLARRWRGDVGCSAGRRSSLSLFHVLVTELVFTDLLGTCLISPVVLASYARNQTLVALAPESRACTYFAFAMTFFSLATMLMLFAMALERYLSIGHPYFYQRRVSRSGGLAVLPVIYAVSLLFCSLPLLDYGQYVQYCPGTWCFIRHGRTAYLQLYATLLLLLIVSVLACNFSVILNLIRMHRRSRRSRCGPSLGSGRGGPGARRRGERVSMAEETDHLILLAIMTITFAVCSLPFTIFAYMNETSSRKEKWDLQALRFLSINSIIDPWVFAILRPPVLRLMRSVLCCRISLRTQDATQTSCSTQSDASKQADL
EP2 antag: human EP2 receptor antagonists, primary screen, TR-FRET cAMP, C6 glioma cells; AID 1422, 2008; C6 glioma cells expressing human EP2; cells stimulated with saturating PGE2; inhibition, % at 25 µM; 0.52% of 260,000 active;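 active = percent inhibition above 40 after rounding to a whole number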;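 note: rat C6 glioma host cells with rolipram phosphodiesterase inhibitor present; the protocol text gives 20 µM as final concentration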
CHT inh: inhibitors of human choline transporter CHT; High affinity choline transporter 1 (Homo sapiens), Q9GZV3; B-score at 10 µM; AID 488975, 2010; CHT-expressing cells, membrane potential dye, choline response; stronger effect = lower value; 0.86% of 310,000 active;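 active = B-score over 3 SD under the library average, and starting fluorescence ratio not unusually high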;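 note: choline stimulus applied at its EC90 after an EC20 pre-addition; B-score computed on integrated fluorescence ratio after choline addition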
CHT allo act: CHT positive allosteric modulators, primary screen, cell-based, membrane potential dye, choline EC20; High affinity choline transporter 1 (Homo sapiens), Q9GZV3; CHT-expressing cells; stronger effect = higher value; LV-AA mutant CHT in HEK293 cells; B-score at 10 µM; 0.49% of 310,000 active; AID 488977, 2010;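 active = initial fluorescence not abnormally high and integrated response B-score, plate-corrected, over 3 SD above library mean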
CHT activ conf: CHT activators, confirmation, cell-based, membrane potential dye, duplicate. activation, % at 10 µM. AID 504833, 2011. CHT-expressing cells, membrane potential dye fluorescence (FDSS); % of choline EC20–EC90 response window; HEK293 expressing CHT LV-AA mutant; choline added at its EC20. shares compounds with CHT allo act. 91% of 2,500 active;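 active = primary screen active, with duplicate mean activation above negative control mean plus 3 SD, cut at about 11% in these data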
HEK293 MP dye: membrane potential response in parental HEK293 cells, counter-screen for CHT activator project, cell-based, membrane potential dye. shares compounds with CHT allo act. ratio readout change at 10 µM, hits read low. membrane potential dye fluorescence (FDSS); measured after EC20 choline addition. 62% of 2,500 active;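 active = duplicate-averaged ratio beyond 3 SD from buffer wells, up or down, though filed actives are nearly all decreases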
The depositor's hits bear a star; i = inactive; . = no result shown.

SMILES	EP2 modulator	EP2 antag	CHT inh	CHT allo act	CHT activ conf	HEK293 MP dye
Cc1cc(-c2cnc(C)nc2C2CCCN(C(=O)Nc3ccccc3F)C2)on1 (stereo unspecified)	-23	.	.	.	.	.
Cc1nc(NC(=O)CSc2nnc(-c3ccoc3C)n2-c2ccc(F)cc2)sc1C	16	7	.	.	.	.
COc1ccc(Nc2ccc3c(c2)=NC2(CCCCC2)[N+]=3[O-])cc1	-39	4	i	7.2*	51*	-73*
Cc1cccc(N2CCN(C(c3ccncc3)c3nnnn3C(C)(C)C)CC2)c1C (stereo unspecified)	26	5	i	i	29*	i
O=C(c1cccnc1Nc1ccc(Oc2ccccc2)cc1)N1CCCC1	-18	6	.	.	.	.
COCCCNC(=O)/C(C#N)=C/c1c(N2CCN(C)CC2)nc2ccccn2c1=O	.	.	i	i	48*	-42*
O=C(CC(C(=O)O)c1ccccc1)Nc1ccccc1 (stereo unspecified)	-6	3	i	i	.	.
Cn1ccnc1-c1nc2ccccc2[nH]c1=O	15	.	i	7.1*	63*	-55*
COc1cc(NS(=O)(=O)c2ccc(NC(C)=O)cc2)nc(OC)n1	35	8	i	i	.	.
Cc1cc(C)c2cc3c(N)c(C(=O)N4CCc5ccccc5C4)sc3nc2c1	-6	11	i	6.4*	-7	i
Cc1cc(=O)cc(C)n1-c1ccccc1N1CCOCC1	14	8	i	i	.	.
O=C(OCc1nc2ccsc2c(=O)[nH]1)c1ccc(Cl)nc1	.	.	i	i	.	.
COc1ccc(-c2noc(-c3ccccc3C(=O)Nc3cccnc3)n2)cc1OC	17	14	i	i	.	.
COc1cc2c(cc1CN(CCN(C)C)Cc1ccncc1)OCO2	-1	10	.	.	.	.
CN1CCN(c2nc(-c3ccccn3)nc3ccccc23)CC1	-28	7	i	9.1*	55*	-94*
CCc1cc2c(CN3CCN(CCO)CC3)cc(=O)oc2cc1O	-7	12	i	i	37*	-30*
O=c1[nH]c2ccc(S(=O)(=O)N3CCN(C4CCCCC4)CC3)cc2[nH]c1=O	24	10	i	i	46*	-42*
CCc1cccc(OCCn2nc(C(=O)O)c3ccccc3c2=O)c1	27	5	i	i	30*	i
CCc1c(C)c(C#N)c2nc3ccccc3n2c1NCc1ccco1	7	19	i	i	11*	i
Cc1c(Cl)c(C(F)(F)F)nn1CC(=O)O	17	12	.	.	.	.
Nc1cnnc(N/N=C\c2ccccc2)c1Cl	.	.	i	6.4*	57*	-54*
CCCn1c(=O)c(C(=O)NCCO)c(O)c2ccccc21	25	14	.	.	.	.
Cc1nc(N2CCN(C)CC2)c2sc(=S)n(C)c2n1	-19	9	i	i	33*	-50*
CC(C(=O)NC1CCCC1)N(Cc1cccs1)C(=O)Cn1nnc(-c2ccc(F)cc2)n1 (stereo unspecified)	-14	7	.	.	.	.
Cn1c(=O)[nH]c(=O)c2c1nc(N1CCCC1)n2CCCSc1ncccn1	-97	8	.	.	.	.
C#CCOc1cccc(C2NC(=O)NC(C)=C2C(=O)OCC)c1 (stereo unspecified)	19	16	.	.	.	.
CCCOC(=O)c1ccc(NC(=O)c2c(O)c3cc(OC)c(OC)cc3[nH]c2=O)cc1	0	16	.	.	.	.
CC1CCc2c(sc3ncn4c(=O)n(CC(=O)NC5CCCC5)nc4c23)C1 (stereo unspecified)	-9	.	.	.	.	.
O=C(CCc1ccccc1)NCC(c1ccco1)N1CCc2ccccc21 (stereo unspecified)	.	.	i	7.5*	14*	i
Cc1cc(Cl)ccc1OCC(=O)OC(C)C(=O)N(C)C (stereo unspecified)	16	.	i	i	.	.

Compound activity (PubChem)
